“And” between values parts separate entries of the source, which are not always exact repeats. Equal values may be shown once. The panel holds about 83,000 compounds, 20% with a hit somewhere; the sample as a whole holds those more often.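 Activity criterion: percent growth below 10, measured after cells in 96-well plates were exposed to a single compound concentration for 48 hours.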 The source made the active and inactive calls.
These molecules were tested on HCT-15 colon (assay: NCI-60 one-dose screen, 48 h (100 = growth as untreated, 0 = no growth, -100 = all killed)). Conditions: 10 µM.
Experimental: Growth inhibition of the HCT-15 human tumor cell line is measured as a screen for anti-cancer activity. Cells are grown in 96 well plates and exposed to the test compound for 48 hours. Compounds are tested at a single concentration, which is 10^-5 M for most compounds. The reported endpoint is percent growth (GI% or GIPRCNT), where numbers from 0 - 100% represent growth inhibition, and numbers from -100% - 0 represent cell death. For example, a value of 40 represents 60% growth inhibition. A value of 0 means no net growth occurred over the course of the experiment. A value of -40 indicates 40% of cells at the beginning of the experiment died by the end of the experiment. A value of -100 means all cells are dead at the end of the experiment.
NCI-60 Human Tumor Cell Lines Screen was performed using the standard one-dose NCI protocol, which is described in more detail at https://dtp.cancer.gov/discovery_development/nci-60/default.htm.
Compounds with GIPRCNT values below 10 were considered active. Activity score was based on GIPRCNT using the following formula: […]
Score is 0 for GIPRCNT values of 100 or above, 50 for GIPRCNT values of 0, and 100 for GIPRCNT values of -100.

| Compound | growth |
| --- | --- |
| CC(=O)/C=C/c1ccc(N(CCO)Cc2ccc(C(C)(C)C)cc2)cc1 | 62.5% (inactive) |
| COc1ccc(C(=O)/C=C/c2ccc(OCc3cccc(C(F)(F)F)c3)c(OC)c2)cc1OC | 73% (inactive) |

Same assay, conditions: 10 µM unless noted

| Compound | growth |
| --- | --- |
| O=C(CC1(O)C(=O)Nc2ccc(Br)cc21)c1ccc(Cl)cc1 (stereo not given) | 109% (inactive) |
| CCCCC1=C(Br)C(=O)c2nc(C)ccc2C1=O | 95.5% (inactive) |
| CCOC(=O)c1c(-c2ccc(OC)cc2)c(C#N)c2c(C#N)c(N)nn2c1N | 22.6% (inactive) |
| CC/C=C\C/C=C\C[C@H](O)C/C=C1/C(=O)C=C[C@@H]1C/C=C\CCCC(=O)OC | -25.8% (active) |
| Cc1ccc(NC(=O)c2ccc(CN3CCN(C)CC3)cc2)cc1Nc1nccc(-c2cccnc2)n1 | 88.5% (inactive) and 48.2% (inactive) |
| Cn1cc(-c2csc(-c3c[nH]c4ccc(F)cc34)n2)c2cnccc21 | -69.7% (active) |
| NC(N)=NC(N)=NCCCc1ccco1 | 106% (inactive) |
| N#Cc1c(N)nnn1Cc1cc(=O)oc2ccc(O)cc12 | 110% (inactive) |
| CCOC(=O)N(O)c1ccc(/C=C/c2ccccc2)cc1 | 69.8% (inactive) and 72.3% (inactive) |
| COc1ccc2c(c1)c(-c1nc(-c3c[nH]c4c(Cl)nccc34)cs1)cn2C | 64.3% (inactive) |
| O=C1c2cccc3cccc(c23)C(=O)N1N1C(=O)c2cccc3c(N4CCNCC4)ccc(c23)C1=O | 50.6% (inactive) |
| O=c1oc2c(Br)cc(Br)cc2cc1-c1cc(-c2ccc(-c3cc(-c4cc5cc(Br)cc(Br)c5oc4=O)nc(-c4cc5cc(Br)cc(Br)c5oc4=O)c3)cc2)cc(-c2cc3cc(Br)cc(Br)c3oc2=O)n1 | 111% (inactive) |
| OB(O)c1ccsc1-c1nc2ccc3[nH]ncc3c2c2c1CCCC2 | 31.3% (inactive) |
| COc1ccc2c(c1)c(C(=O)c1nc(-c3cn(C)c4ccccc34)no1)cn2C | 82.9% (inactive) |
| COc1cc(NS(=O)(=O)C(C)C)cc(-c2cc(-c3ccc(N4CCNCC4)cc3)cnc2N)c1 | 112% (inactive) |
| FC(F)(F)Sc1ccc(/C=C/c2cc(/C=C/c3ccc(SC(F)(F)F)cc3)n(-c3ccccc3)n2)cc1 | 100% (inactive) |
| O=c1ccc2nc(-c3ccccn3)nn(-c3ccccc3)c-2c1 | -48% (active) |
| COc1ccc(C/C(C)=C(\c2ccc(O)cc2)c2ccc(OCCCN(C)C)cc2)cc1 | 89.7% (inactive) |

| Compound | growth |
| --- | --- |
| N=C(N)c1ccc(-c2ccc(-c3ccc(Cl)c(Cl)c3)s2)cc1 | -62.5% (active) |
| CCCCSc1ccc2nc(-c3ccc(OCCCN=C(N)N)cc3)cn2c1 | 92.7% (inactive) |
| Cc1ccc(-c2nc3nc(-c4ccccc4)nc(N4CCCNCC4)c3o2)cc1 | -81.5% (active) |
| O=C1/C(=C/c2ccccc2[N+](=O)[O-])Cc2ccccc21 | -56.9% (active) and 5.02% (active) |
| C=CCOc1ccc(/C=C2\SC(=S)N(CCc3ccc(O)cc3)C2=O)cc1 | 82.9% (inactive) |
| CCOC(=O)c1cnn(-c2ccc(S(N)(=O)=O)cc2)c1N | 108% (inactive) |
| Cc1ccc(C(=O)Nc2nc3c(s2)CN(Cc2ccccc2)CC3)cn1 | 49.5% (inactive) |
| N=C(N)c1ccc(-c2ccc(-c3ccc(F)cc3)s2)nc1 | 10.4% (inactive) |
| CCCCCCCCCCCCCCCC[N+](C)(C)CCN(Cc1ccc(OC)cc1)c1ncccn1 | 74.4% (inactive) and 94.5% (inactive) |
| COc1ccc(-c2nnc3n(C)c(=O)c4ccccc4n23)cc1O | 22.9% (inactive) |
| O=C(CCl)n1nnnc1Cc1ccccc1 | 102% (inactive) |
| C=C1C(=O)O[C@H]2[C@H]1CC/C(CNS(=O)(=O)c1ccc3ccccc3c1)=C\CC[C@@]1(C)O[C@@H]21 | -78.5% (active) |
| COc1cc(F)c(/C=C/c2cc(/C=C/c3cc(OC)c(OC)cc3F)n(-c3cc(F)cc(F)c3)n2)cc1OC | 11.5% (inactive) |
| COc1c(O)c(O)cc2c3c(oc12)CC(c1ccc2c(c1)OCO2)CC3=O (stereo not given) | 42.1% (inactive) |
| Cc1ccc(-c2nc([P+](c3ccccc3)(c3ccccc3)c3ccccc3)c(Nc3ccccc3)o2)cc1 | 1.96% (active) |
| CCOC(=O)n1cc(-c2nonc2-c2cn(C)c3ccc(OC)cc23)c2cc(F)ccc21 | 69.2% (inactive) |
| Cc1ccc(/C=C(\C#N)c2cc3ccccc3[nH]2)cc1 | 27.1% (inactive) |
| Cc1n(Cc2ccc3ccccc3c2)c(Cl)c(Cl)[n+]1Cc1ccc2ccccc2c1 | 92.5% (inactive) |

Same assay, conditions: 100 µM

| Compound | growth |
| --- | --- |
| CC(=O)/C=C/c1ccc(N(CCO)Cc2ccc(C(C)(C)C)cc2)cc1 | -83% (active) |
| COc1ccc(C(=O)/C=C/c2ccc(OCc3cccc(C(F)(F)F)c3)c(OC)c2)cc1OC | 14.4% (inactive) |

From PubChem BioAssay (NCI)
